Bioassay records: PubChem BioAssay, National Center for Advancing Translational Sciences (NCATS)
In the library only some 6.3% were active in any assay of this set; here they are far more common.
S2 tox = Viability Counterscreen for Primary qHTS for Inhibitors of ATXN expression | S2 cells (HEK-293 line with an ATXN2-luciferase reporter) viability, CellTiter-Fluor protease fluorescence, 24 h | Potency, µM (series often up to 56.7 µM), usual class: cytotoxic | actives 0.49% (n = 400,000) | AID 651635, 2014; note: nearly all actives have a fitted effect of over 40% in size
TGFb inhibitor = qHTS for Inhibitors of TGF-b | actives 1.2% (n = 410,000) | HepG2 CAGA-GFP TGF-b/SMAD3 reporter, GFP fluorescence, 18 h; TGF-beta stimulated, 500 pg/mL final | Potency, µM (highest dose often 46.1 µM), most hits filed as inhibitors; note: nearly all actives have a fitted effect of over 65% in size
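Using HEPG2 CAGA-GFP reporter cells at 1000 cells/well, we pinned test compounds, stimulated with recombinant TGF-beta (500 pg/mL final) and measured total well GFP after 18 h.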
RORg inh = qHTS for inhibitors of ROR gamma transcriptional activity; Drosophila S2 Gal4-RORgamma UAS-luciferase reporter, 20 h; Potency, µM (series often up to 53.6 µM), actives largely listed as inhibitors; actives 5.4% (n = 310,000); AID 2551, 2010; Nuclear receptor ROR-gamma (Mus musculus), P51450; note: nearly all actives have a fitted effect of over 60% in size
Target sequence (P51450 whole entry, looked up, the tested form may be a part): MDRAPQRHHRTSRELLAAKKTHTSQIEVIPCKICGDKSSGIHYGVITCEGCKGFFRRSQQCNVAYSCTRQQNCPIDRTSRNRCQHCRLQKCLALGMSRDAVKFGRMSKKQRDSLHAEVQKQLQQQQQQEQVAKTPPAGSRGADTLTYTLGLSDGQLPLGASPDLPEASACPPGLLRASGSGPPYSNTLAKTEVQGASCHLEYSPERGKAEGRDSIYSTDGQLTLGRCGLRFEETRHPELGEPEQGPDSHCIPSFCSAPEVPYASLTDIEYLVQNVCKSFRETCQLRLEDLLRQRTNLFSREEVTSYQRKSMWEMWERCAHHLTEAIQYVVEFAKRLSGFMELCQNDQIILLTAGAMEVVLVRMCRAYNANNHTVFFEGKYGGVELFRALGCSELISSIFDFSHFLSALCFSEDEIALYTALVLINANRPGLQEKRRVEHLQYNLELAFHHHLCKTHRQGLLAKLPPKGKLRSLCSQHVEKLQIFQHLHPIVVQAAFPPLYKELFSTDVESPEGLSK
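Luciferase reporter read in Schneider cells carrying Gal4-RORγ (mouse) and UAS-Photinus luciferase; cells given compound 1 h before 700 uM copper sulfate induction, then incubated 20 h at ambient temperature.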
ATXN2 expr inh = Primary qHTS for Inhibitors of ATXN expression; AID 1745845, 2022; Potency, µM (titrated, usually from 57 µM), actives largely listed as inhibitors; HEK-293 ATXN2-luciferase reporter, luminescence, 24 h; actives 0.72% (n = 360,000); note: nearly all actives have a fitted effect of over 55% in size
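qHTS (up to 57 uM final) was run with 24 h compound exposure of reporter cells at 37 °C. Each well was multiplexed: SteadyGlo luminescence measured ATXN2-luciferase expression after a fluorogenic Gly-Phe-AFC viability readout (25 uM final).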
HepG2 tox = qHTS for Inhibitors of TGF-b: Cytotox Counterscreen; HepG2 CAGA-GFP viability, ATP luminescence, 18 h; Potency, µM (doses to about 46.1 µM), most hits filed as cytotoxic; AID 588856, 2011; actives 0.76% (n = 410,000)
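HepG2 CAGA-GFP cells (1000/well, DMEM with 1% FBS) received compound, then TGF-beta at 500 pg/mL final, and were incubated 18 hours at 37 degrees C. Viability was read by CellTiter-Glo luminescence. Media-only wells were set as complete cell-killing and DMSO as no toxicity.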
VP16 counter = VP16 counterscreen qHTS for inhibitors of ROR gamma transcriptional activity | Drosophila S2 Gal4-VP16 UAS-luciferase, luminescence, 20 h | Potency, µM (titrated, usually from 53.6 µM), hits mostly inhibitors | actives 3.5% (n = 310,000) | AID 2546, 2010;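 note: Gal4-VP16 expression switched on by copper sulfate through the metallothionein promoter; nearly all actives have a fitted effect of over 50% in size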
A number is an active result; 0 = inactive; ? = inconclusive; - = no result shown; [ ] = remark or other dose. Calls come from the whole dose curve; as a rule, active = well fitted curve in the direction sought with a large enough effect; inconclusive = small, poorly fitted or top-dose-only effect, or another doubt; inactive = no such curve, though single readings can be large; an effect the other way counts as inactive or inconclusive.

SMILES | S2 tox | TGFb inhibitor | RORg inh | ATXN2 expr inh | HepG2 tox | VP16 counter
CC1(C)C2CC=C(/C=N/NC(=O)c3ccccc3O)C1C2 (centres undefined) | 0 | 0 | 8.91µM | 0 | 0 | ?
C=CCc1c(C)nc(C)nc1N/N=C/c1ccc([N+](=O)[O-])cc1 | 0 | 0 | 11µM | 0 | 0 | 0
Oc1cccc(NC(=S)N=Nc2c(O)[nH]c3ccccc23)c1 | 0 | ? | 0 | 0 | 0 | 0
Nc1cccc2c1C(=O)N(C(=O)/C=C/c1cccc(Br)c1)C2=O | 0 | 0 | ? | ? | 0 | ?
CCOC(=O)NC(=S)Nc1ccc(C(C)(C)C)cc1Br | 0 | 0 | 3.55µM | 0 | 0 | 10µM
CCc1ccc(-c2cc(C)no2)cc1S(=O)(=O)NCCCN1CCN(c2ccccc2)CC1 | ? | 18µM | 0 | ? | 0 | 0
Cc1cccc(C)c1NC(=S)N(Cc1ccccc1)Cc1cccnc1 | 0 | 0 | ? | 0 | 0 | 0
COc1ccc(CCC(=O)c2c(O)cc(O[C@@H]3O[C@H](CO)[C@@H](O)[C@H](O)[C@@H]3O[C@@H]3O[C@@H](C)[C@H](O)[C@@H](O)[C@@H]3O)cc2O)cc1O | - | - | - | 0 | - | -
CCN(c1ccccc1)S(=O)(=O)c1ccc(NN)nc1 | 0 | 0 | - | - | 0 | -
OC(COc1ccc(CNCCc2ccc(C(F)(F)F)cc2)cc1)CN1CCCCC1 (centres undefined) | ? | ? | 0 | ? | 0 | 0
C[C@@H]1ON(C)[C@H]2C[C@H]3c4[nH]c5ccc(-c6ccc7c(c6)OCO7)cc5c4CCN3C(=O)[C@@H]12 | 0 | 0 | - | ? | 0 | -
CSC(=S)NN=C(C)c1cccc(C)n1 | ? | ? | - | ? | 0 | -
C=CCN1C(=O)/C(=C/c2ccc(OC(C)=O)c(OCC)c2[N+](=O)[O-])SC1=S | - | 7.08µM | ? | ? | 0 | ?
Cc1ccc(N2C(=O)C3C4C=CC(CNC(=S)N5CCN(c6cccc(C)c6)C(C)C5)(O4)C3C2=O)cc1 (centres undefined) | 0 | 0 | 8.91µM | 0 | 0 | ?
N#C/C(=C(/O)COC(=O)Cc1c[nH]c2ccccc12)c1nc2ccccc2[nH]1 | 0 | 0 | 10µM | 0 | 0 | ?
O=C(Cn1c(=O)nc(-c2ccccc2)c2cc(Cl)ccc21)NCCCc1ccccc1 | 0 | 0 | - | 0 | 0 | -
CN(C)C(=O)C1C2NC(=S)N(c3ccccc3)C1(C)Oc1ccccc12 (centres undefined) | 0 | 0 | 0 | 0 | 0 | 0
CC12CCC(c3n[nH]c(=S)nc31)C2(C)C (centres undefined) | 0 | 0 | 12.6µM | 0 | 0 | ?
CCOc1ccc(C(C)=O)cc1CSC(=N)N | 0 | 0 | 0 | 0 | 0 | 0
COc1ccc(C2c3c(n(C)c4ccccc34)C(=O)N2CC(=O)Nc2ccccc2Cl)cc1 (centres undefined) | - | 0 | - | - | 0 | -
CN(C)c1ccc(C(=O)N/N=C/c2ccccn2)cc1 | 0 | 0 | 12.6µM | 0 | 0 | ?
Cc1cc(Cl)cc(Cl)c1OCCOc1cccc2cccnc12 | 0 | 11.2µM | ? | 0 | 0 | ?
CCOC(=O)N1CCN(C(=O)CSc2nc3c([nH]c4ccccc43)c(=O)n2C)CC1 | 0 | 13µM | 0 | 0 | 0 | 0
COc1ccc(NC2=Nc3ccccc3N3C2=Nc2c(c(C)nn2-c2ccc(C)cc2)C3c2cccnc2)cc1 (centres undefined) | 0 | 0 | 0 | 0 | 0 | 0
CC1=C(C(=O)N(C)C)CC(CC(=O)NCC2CCCCC2)C(=O)N1Cc1ccc(C(C)(C)C)cc1 (centres undefined) | ? | 0 | - | ? | 0 | -
CCc1ccccc1NC(=S)N(Cc1cccs1)C1CCCC1 | 0 | ? | 11µM | 0 | 0 | 0[10 µM]
Cc1nc2cc(NC(=O)[C@@H]3C[C@@H](Sc4ccccn4)CN3Cc3cccc(Cl)c3)ccc2s1 | 0 | - | - | - | - | -
CCOC(=O)c1cnc(-n2nc(C)cc2C)nc1Oc1ccc(C#N)cc1 | 0 | 0 | 0 | 0 | 0 | 0
COc1cc2c(NC3CCN(C(C)C)CC3)nc(N3CCCN(C)CC3)nc2cc1OCCOCCN(C)C | - | 14µM | - | - | 0 | -
COc1ccc(Cl)cc1NC(=O)Nc1cccc([N+](=O)[O-])c1C | ? | ? | 0 | 20µM | 0 | 0
